The target of test [1] is Lysosomal acid glucosylceramidase (Homo sapiens) (UniProt P04062). The test is described as follows: Glucocerebrosidase-p2 (AID 348; in the data active = potency below about 10 µM; also: potency is read from the fitted curve at half-maximal effect). The note with it: purified GBA, blue fluorogenic substrate, 40 min. An outline of the steps:
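Compounds titrated from 0.6 nM upwards against 0.2 nM enzyme in pH 5.9 citric acid/KH2PO4, taurocholate, tween-20; blue fluorogenic substrate 80 uM, 40 min room temperature, stopped and read Ex 365/Em 440 for AC50.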

Test [2] can be described thus: AP1 Signaling Pathway (AID 357; active = well fitted curve in either direction with a large enough effect, not every such curve was filed as active; also: % is scaled to controls: 0 for no effect and ±100 for the full control effect). The note with it: ME-180 AP-1-bla reporter, EGF-induced, beta-lactamase ratio, 5 h; at 7.69 µM (top of the series) unless noted. The procedure, abridged: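 Modulation of EGF-driven AP-1 transcription was assessed with a beta-lactamase reporter in ME-180 cells. Compound and EC50 EGF were co-incubated 5 hours at 37 °C before 2.5-hour CCF4 loading at room temperature and dual-emission reading.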

The target of test [3] is Cytochrome P450 1A2 (Homo sapiens) (UniProt P05177). The test is described as follows: p450-cyp1a2 (AID 410; calls by dose curve; also: potency is read from the fitted curve at half-maximal effect). The note with it: recombinant CYP1A2, luciferin-ME demethylation, luminescence; series mostly up to 57 µM. An outline of the steps: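 Inhibition was calculated relative to 57 uM furafylline (full inhibition). The reaction used human CYP1A2 at 20nM with Luciferin-ME at its Km, 100uM, driven by an NADPH-regenerating system for 60 min at room temperature.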

The nature of test [4]: NFAT Signaling Pathway (AID 444; active = well fitted curve in either direction with a large enough effect, not every such curve was filed as active;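 also: carbachol stimulus at about its EC50 of 1 µM final; % is scaled to controls: 0 for no effect and ±100 for the full control effect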). The note with it: Jurkat NFAT-bla M1, carbachol, beta-lactamase ratio, 5 h; at 7.69 µM (top of the series) unless noted. An outline of the steps:
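Read-out: CCF4 FRET ratio (460 nm/530 nm) after 1 h RT dye loading, used for %activity and AC50 from titration series. Cells: Jurkat NFAT-β-lactamase/M1 line, treated with compound plus 1 uM carbachol for 5 h, 37 °C.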

Test [5] in a line: Stat Signaling Pathway (AID 446; active = well fitted curve in either direction with a large enough effect, not every such curve was filed as active;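 also: ME-180 cervical cancer cells given 40 pM IL-6 alongside compound; SIE-controlled beta-lactamase reporter measured as 460/530 nm FRET emission ratio; % is scaled to controls: 0 for no effect and ±100 for the full control effect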). The note with it: ME-180 SIE beta-lactamase reporter, IL-6 stimulated, 5 h; at 7.69 µM (top of the series) unless noted. An outline of the steps: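 Screening format detects activators and inhibitors alike: ME-180 SIE-bla cells stimulated at 40 pM IL-6 for 5 hrs with compound, then dual-emission beta-lactamase read at 405 nm excitation.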
Test [6] concerns the target Glucocorticoid receptor (Homo sapiens) (UniProt P04150). Nature of the test: GR-GFP Redistribution (AID 450;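 active = compounds whose dose series gives a full or clear partial fitted curve of increased nuclear translocation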; also: potency is read from the fitted curve at half-maximal effect). The note with it: U2OS GR-GFP nuclear translocation, laser cytometry, 2 h.
Test [7] shares this target. The test is described as follows: GR-EFC Redistribution (AID 451; calls by dose curve; also: potency is read from the fitted curve at half-maximal effect). The note with it: CHO-K1 GR-EFC translocation, beta-gal luminescence, 2 h. An outline of the steps:
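Translocation of GR-ED fusion to nuclear EA restores b-gal, read by luminescence after 1 h room-temperature detection. Engineered CHO-K1 biosensor cells, 1,000/well, exposed 2 h at 37 C to titrations up to 46 uM final.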

The target in test [8] is Mitogen-activated protein kinase 10 (Mus musculus) (UniProt Q61831). The test is described as follows: JNK3 AlphaScreen Assay (AID 530; active = well fitted curve in either direction with a large enough effect, not every such curve was filed as active;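 also: kinase came from lysate of stimulated human HepG2 cells; signal reports phosphorylation of biotinylated GST-cJun 1-79 at Ser73 with 10 µM ATP; % is scaled to controls: 0 for no effect and ±100 for the full control effect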). The note with it: JNK3 lysate, c-Jun phosphorylation; series mostly up to 57.1 µM. The procedure, abridged:
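Room-temperature AlphaScreen kinase assay; pre-activated HepG2 lysate as JNK3 source, biotin-GST-cJun(1-79) substrate, 10 uM ATP, compound 15 min preincubation.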
In general terms: Alpha assays give light when donor and acceptor beads are brought close together.

For test [9], the target named is 3',5'-cyclic-AMP phosphodiesterase 4B (Homo sapiens) (UniProt Q07343). The test is described as follows: qHTS Assay for Inhibitors of PDE-IV (AID 607; active = well fitted activation curve with a large enough effect in the main read-out, with a control signal flat, not every such curve was filed as active; also: % of control where 0% means no effect). The note with it: HEK293 ACTOne CNG channel cells, membrane potential fluorescence; series mostly up to 22.9 µM. An outline of the steps:
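The readout is membrane depolarisation from a cAMP-sensing CNG channel, detected with a potential dye at ex 535/em 590. Cells were HEK293-derived (endogenous PDE-IV) at 1000 cells/well, titrated up to 22.9 uM final.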
(qHTS replaces the single test concentration by a dilution series.)

In test [10] the target is Dual specificity protein kinase CLK4 (Homo sapiens) (UniProt Q9HAZ1). The test is described as follows: qHTS Assay for Inhibitors of CDC-like Kinase 4 (Kinase-Glo Assay) (AID 1770). Also: nearly all actives have a fitted effect of over 65% in size. Also: potency is read from the fitted curve at half-maximal effect. The note with it: recombinant Clk4, Kinase-Glo ATP depletion luminescence; series mostly up to 66.7 µM. The procedure, abridged: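 Inhibition was judged from remaining ATP, measured by Ultra-Glo luciferase bioluminescence after Clk4 (25 nM) had acted on RS peptide at 1 uM ATP for 4.5 hours, room temperature.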

For test [11] the target is unchanged. The test is described as follows: qHTS Assay for Inhibitors of CDC-like Kinase 4 (ADP-FP Assay) (AID 1795). Also: nearly all actives have a fitted effect of over 60% in size. Also: potency is read from the fitted curve at half-maximal effect. The note with it: Transcreener ADP fluorescence polarization; series mostly up to 50 µM. The procedure, abridged:
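Inhibition of ADP formation by 6.25 nM Clk4 is measured using 1 uM ATP and 100 uM RS repeat peptide over one hour. Produced ADP displaces a fluorescent tracer from antibody, lowering polarization.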

The target in test [12] is Ubiquitin carboxyl-terminal hydrolase 1 (Homo sapiens) (UniProt O94782). The test is described as follows: Inhibitors of USP1/UAF1: Pilot qHTS (AID 504865).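 Also: rhodamine fluorescence freed from ubiquitin-rhodamine substrate followed over time; top concentration of the series differs between compounds; % is scaled to controls: 0 for no effect and ±100 for the full control effect; nearly all actives have a fitted effect of over 35% in size.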 The note with it: purified USP1/UAF1, Ub-rhodamine cleavage fluorescence; series mostly up to 54.9 µM. An outline of the steps:
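Kinetic fluorescence assay: 1nM USP1/UAF1, 15 min compound preincubation, then 150nM Ub-Rho; 480/540 nm.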

Test [13] in a line: Primary qHTS for small molecule stabilizers of the endoplasmic reticulum resident proteome: Secreted ER Calcium Modulated Protein (SERCaMP) assay (AID 1508630). Also: % is scaled to controls: 0 for no effect and ±100 for the full control effect. The note with it: SH-SY5Y GLuc-SERCaMP (Gaussia luciferase released on ER calcium loss) secretion, thapsigargin, luminescence; series mostly up to 38.4 µM. An outline of the steps: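 GLuc-SERCaMP-expressing SH-SY5Y cells, pretreated 16 h with compound, are challenged with thapsigargin to empty ER calcium stores; after 4 h, coelenterazine is added directly to the medium and luminescence is imaged.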

Test [14] addresses Cytochrome P450 3A4 (Homo sapiens) (UniProt P08684). The test is described as follows: qHTS Assay for Inhibitors and Substrates of Cytochrome P450 3A4 (AID 884). Also: potency is read from the fitted curve at half-maximal effect; nearly all actives have a fitted effect of over 50% in size. The note with it: recombinant CYP3A4, Luciferin-PPXE luminescence; series mostly up to 57.1 µM. An outline of the steps: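 20 nM human CYP3A4 with 25 uM Luciferin-PPXE (at KM) in 200 mM KPO4, preincubated 10 min with compound; NADPH regeneration started a 60 min RT reaction. Luciferin detected by luminescence, normalized to 57 uM ketoconazole as full inhibition.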

The target is the same in test [15]. Nature of the test: qHTS Assay for Activators of Cytochrome P450 3A4 (AID 885). Also: nearly all actives have a fitted effect of over 65% in size. The note with it: recombinant CYP3A4, Luciferin-PPXE luminescence, 60 min; series mostly up to 57.1 µM. The procedure, abridged: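 Steps: enzyme/substrate mix dispensed; compound added, 10 min RT; NADPH regeneration solution added, 60 min RT; luciferin detection buffer stops reaction; 20 min later luminescence measured.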

Test [16] addresses Dual specificity protein kinase CLK4 (Homo sapiens) (UniProt Q9HAZ1). Nature of the test: qHTS Assay for Inhibitors of CDC-like Kinase 4 (ADP-Glo Assay) (AID 1771). Also: potency is read from the fitted curve at half-maximal effect; nearly all actives have a fitted effect of over 70% in size. The note with it: recombinant CLK4, ADP-Glo luminescence; series mostly up to 80 µM. An outline of the steps:
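Kinase reaction: Clk4 at 25 nM, RS repeat peptide substrate at 100 uM, ATP at 1 uM, 1 hr, room temperature. Product ADP detected as luciferase signal via ADP-Glo.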

For test [17], the target named is Cytochrome P450 2C9 (Homo sapiens) (UniProt P11712). The test is described as follows: qHTS Assay for Inhibitors and Substrates of Cytochrome P450 2C9 (AID 883). Also: % is scaled to controls: 0 for no effect and ±100 for the full control effect; nearly all actives have a fitted effect of over 60% in size. The note with it: recombinant CYP2C9, luciferin-H luminescence, 60 min; series mostly up to 57.1 µM. The procedure, abridged:
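Inhibition of CYP2C9 is scored as loss of luminescence, with 57uM sulphaphenazole defining 100% inhibition. Substrate Luciferin-H is used at 100uM, equal to its KM; enzyme at 10nM in 25mM KPO4, 60 min at 37C with NADPH regeneration.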

From PubChem BioAssay (NCATS) come the findings set out here.

Each structure is given as a SMILES string. A number with no mark means an inactive call. Records with an inconclusive call do not appear. Activity calls are given as the source filed them. Unless noted, calls follow the shape of the dose curve; as a rule, active = well fitted curve in the direction sought with a large enough effect; inconclusive = small, poorly fitted or top-dose-only effect, or another doubt; inactive = no such curve, though single readings can be large; an effect the other way counts as inactive or inconclusive.

Chain of Lysosomal acid glucosylceramidase (Homo sapiens) (P04062 whole entry, looked up): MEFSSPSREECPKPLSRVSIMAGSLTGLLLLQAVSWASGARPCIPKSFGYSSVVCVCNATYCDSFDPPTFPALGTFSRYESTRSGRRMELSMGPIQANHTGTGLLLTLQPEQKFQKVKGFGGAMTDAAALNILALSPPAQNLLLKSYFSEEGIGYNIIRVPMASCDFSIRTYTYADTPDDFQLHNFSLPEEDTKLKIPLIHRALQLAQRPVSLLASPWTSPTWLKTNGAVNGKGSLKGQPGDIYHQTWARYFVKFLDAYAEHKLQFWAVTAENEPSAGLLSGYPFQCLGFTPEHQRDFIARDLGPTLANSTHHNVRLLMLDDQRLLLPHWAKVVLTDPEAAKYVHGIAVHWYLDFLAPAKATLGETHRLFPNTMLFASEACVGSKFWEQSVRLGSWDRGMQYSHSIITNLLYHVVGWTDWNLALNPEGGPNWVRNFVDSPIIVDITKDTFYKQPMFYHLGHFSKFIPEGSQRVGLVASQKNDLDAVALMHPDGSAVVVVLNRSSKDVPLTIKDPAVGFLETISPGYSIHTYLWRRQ
Chain of Cytochrome P450 3A4 (Homo sapiens) (P08684 whole entry, looked up): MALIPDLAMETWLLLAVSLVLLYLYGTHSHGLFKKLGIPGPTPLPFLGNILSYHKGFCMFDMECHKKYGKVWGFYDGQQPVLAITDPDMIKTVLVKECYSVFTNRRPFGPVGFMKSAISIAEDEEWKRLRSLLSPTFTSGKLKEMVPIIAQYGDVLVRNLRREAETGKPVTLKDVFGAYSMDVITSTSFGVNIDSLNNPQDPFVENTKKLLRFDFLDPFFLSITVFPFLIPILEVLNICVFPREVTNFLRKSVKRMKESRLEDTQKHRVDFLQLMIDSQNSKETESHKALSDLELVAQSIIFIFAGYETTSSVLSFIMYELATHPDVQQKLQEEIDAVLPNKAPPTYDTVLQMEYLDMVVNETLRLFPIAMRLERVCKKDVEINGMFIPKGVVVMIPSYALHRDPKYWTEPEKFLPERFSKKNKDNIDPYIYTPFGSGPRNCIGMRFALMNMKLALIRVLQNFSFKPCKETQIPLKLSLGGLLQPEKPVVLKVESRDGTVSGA
Chain of Ubiquitin carboxyl-terminal hydrolase 1 (Homo sapiens) (O94782 whole entry, looked up): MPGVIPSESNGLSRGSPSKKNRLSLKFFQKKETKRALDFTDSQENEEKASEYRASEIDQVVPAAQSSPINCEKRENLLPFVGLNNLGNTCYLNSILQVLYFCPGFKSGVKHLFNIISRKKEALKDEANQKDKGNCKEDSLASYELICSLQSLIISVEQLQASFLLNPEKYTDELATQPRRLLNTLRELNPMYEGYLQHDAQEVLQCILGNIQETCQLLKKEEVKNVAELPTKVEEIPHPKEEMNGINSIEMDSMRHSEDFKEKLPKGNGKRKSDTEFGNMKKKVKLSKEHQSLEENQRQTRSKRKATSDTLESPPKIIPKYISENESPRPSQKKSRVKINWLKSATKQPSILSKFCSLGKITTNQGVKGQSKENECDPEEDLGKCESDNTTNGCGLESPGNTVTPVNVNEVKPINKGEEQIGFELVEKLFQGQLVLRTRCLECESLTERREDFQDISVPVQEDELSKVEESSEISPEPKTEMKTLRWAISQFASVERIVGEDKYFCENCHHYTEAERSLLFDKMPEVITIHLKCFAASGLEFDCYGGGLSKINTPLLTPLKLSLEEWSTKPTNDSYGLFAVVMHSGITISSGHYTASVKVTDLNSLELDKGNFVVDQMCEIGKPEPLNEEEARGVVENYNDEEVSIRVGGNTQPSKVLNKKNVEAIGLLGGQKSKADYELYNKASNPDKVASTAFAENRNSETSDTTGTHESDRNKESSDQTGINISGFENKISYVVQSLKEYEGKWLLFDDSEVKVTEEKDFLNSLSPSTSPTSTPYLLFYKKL
Chain of 3',5'-cyclic-AMP phosphodiesterase 4B (Homo sapiens) (Q07343 whole entry, looked up): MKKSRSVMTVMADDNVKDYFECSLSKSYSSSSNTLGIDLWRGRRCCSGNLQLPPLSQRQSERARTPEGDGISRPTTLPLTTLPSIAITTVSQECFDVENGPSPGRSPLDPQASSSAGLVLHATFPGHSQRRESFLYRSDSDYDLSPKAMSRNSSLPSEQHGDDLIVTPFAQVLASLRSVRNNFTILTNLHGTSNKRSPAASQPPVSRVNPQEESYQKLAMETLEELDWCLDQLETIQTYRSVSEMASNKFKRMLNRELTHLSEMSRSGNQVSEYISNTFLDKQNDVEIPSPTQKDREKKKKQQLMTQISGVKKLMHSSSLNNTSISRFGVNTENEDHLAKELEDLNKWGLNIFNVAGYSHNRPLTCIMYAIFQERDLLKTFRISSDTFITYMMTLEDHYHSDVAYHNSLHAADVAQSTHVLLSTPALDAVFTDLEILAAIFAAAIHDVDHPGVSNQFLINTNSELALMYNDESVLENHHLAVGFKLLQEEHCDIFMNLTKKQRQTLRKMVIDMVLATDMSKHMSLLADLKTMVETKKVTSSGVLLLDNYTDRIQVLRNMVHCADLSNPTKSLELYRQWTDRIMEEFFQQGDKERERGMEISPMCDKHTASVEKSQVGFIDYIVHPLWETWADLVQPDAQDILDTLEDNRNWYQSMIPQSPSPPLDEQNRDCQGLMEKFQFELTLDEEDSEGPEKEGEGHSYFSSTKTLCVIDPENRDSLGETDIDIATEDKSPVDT
Chain of Glucocorticoid receptor (Homo sapiens) (P04150 whole entry, looked up): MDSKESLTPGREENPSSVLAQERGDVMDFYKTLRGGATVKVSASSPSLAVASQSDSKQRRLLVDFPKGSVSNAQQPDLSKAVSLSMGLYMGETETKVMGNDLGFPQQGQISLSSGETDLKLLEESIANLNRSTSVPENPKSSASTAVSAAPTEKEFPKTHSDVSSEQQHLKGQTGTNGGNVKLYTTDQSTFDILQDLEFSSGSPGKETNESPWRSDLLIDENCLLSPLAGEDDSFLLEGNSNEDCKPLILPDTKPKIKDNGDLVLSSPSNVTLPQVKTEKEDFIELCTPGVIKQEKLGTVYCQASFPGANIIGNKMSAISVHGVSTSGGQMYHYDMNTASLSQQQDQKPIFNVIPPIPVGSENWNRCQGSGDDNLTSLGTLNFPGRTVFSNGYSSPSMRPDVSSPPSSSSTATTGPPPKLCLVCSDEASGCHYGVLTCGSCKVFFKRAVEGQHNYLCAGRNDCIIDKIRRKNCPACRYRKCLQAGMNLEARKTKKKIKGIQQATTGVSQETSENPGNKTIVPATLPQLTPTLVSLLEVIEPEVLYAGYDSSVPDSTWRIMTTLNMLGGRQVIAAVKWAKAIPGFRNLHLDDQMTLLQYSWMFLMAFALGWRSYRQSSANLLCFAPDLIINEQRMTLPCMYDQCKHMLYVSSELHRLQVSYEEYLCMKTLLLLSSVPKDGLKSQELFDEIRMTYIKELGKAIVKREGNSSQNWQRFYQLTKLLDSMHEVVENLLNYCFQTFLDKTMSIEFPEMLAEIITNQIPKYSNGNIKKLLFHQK
Chain of Dual specificity protein kinase CLK4 (Homo sapiens) (Q9HAZ1 whole entry, looked up): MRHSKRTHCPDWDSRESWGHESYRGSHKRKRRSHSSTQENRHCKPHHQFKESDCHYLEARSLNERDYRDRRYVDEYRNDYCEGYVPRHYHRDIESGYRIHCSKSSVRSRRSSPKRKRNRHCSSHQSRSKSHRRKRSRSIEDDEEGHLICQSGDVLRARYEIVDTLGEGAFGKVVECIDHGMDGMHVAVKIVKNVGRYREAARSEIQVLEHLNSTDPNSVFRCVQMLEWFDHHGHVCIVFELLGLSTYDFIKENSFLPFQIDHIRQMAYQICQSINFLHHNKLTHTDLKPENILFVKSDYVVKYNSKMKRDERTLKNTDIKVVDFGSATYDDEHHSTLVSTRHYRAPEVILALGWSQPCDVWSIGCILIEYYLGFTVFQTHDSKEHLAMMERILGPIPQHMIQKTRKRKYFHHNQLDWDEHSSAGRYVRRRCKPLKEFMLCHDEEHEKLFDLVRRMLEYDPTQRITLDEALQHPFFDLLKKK
Chain of Cytochrome P450 1A2 (Homo sapiens) (P05177 whole entry, looked up): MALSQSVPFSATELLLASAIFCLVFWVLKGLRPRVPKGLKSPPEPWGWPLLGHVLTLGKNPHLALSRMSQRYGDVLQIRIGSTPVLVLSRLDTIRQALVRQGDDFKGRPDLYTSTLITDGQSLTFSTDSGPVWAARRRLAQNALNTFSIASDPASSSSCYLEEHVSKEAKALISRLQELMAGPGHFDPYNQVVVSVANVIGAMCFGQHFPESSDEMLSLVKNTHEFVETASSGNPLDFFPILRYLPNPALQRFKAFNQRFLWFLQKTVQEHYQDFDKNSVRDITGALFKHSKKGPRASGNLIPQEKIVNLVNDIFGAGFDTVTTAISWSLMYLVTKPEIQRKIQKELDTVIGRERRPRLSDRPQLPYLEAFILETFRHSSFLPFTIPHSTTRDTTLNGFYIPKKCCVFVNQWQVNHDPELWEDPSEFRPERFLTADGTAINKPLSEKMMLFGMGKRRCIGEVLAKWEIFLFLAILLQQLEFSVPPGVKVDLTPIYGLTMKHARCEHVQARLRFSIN
Chain of Cytochrome P450 2C9 (Homo sapiens) (P11712 whole entry, looked up): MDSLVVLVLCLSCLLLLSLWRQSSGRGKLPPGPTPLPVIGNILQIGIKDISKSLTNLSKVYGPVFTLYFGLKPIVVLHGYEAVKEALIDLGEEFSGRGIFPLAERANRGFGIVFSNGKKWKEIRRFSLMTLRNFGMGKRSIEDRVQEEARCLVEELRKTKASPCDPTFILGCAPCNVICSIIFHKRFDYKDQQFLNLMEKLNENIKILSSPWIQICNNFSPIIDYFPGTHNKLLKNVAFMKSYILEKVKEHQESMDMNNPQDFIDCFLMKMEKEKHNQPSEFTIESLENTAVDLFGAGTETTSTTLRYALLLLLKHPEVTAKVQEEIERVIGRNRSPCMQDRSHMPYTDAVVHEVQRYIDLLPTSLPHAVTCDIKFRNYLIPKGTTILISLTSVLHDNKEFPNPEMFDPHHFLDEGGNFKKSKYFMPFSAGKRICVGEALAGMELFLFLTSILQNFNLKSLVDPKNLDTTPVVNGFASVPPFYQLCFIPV

Take `CCNc1ncc2nc(C)c(=O)n(C[C@H]3CCCO3)c2n1`: the Potency in test [1] is over 11.4 µM; in [3], 3.98 µM (active); in test [6] it was over 9.22 µM; in test [7], over 46 µM. The activity change, negative = inhibition in test [2] was 3.27%; in test [4] it was -7.96%. In addition, the activity, negative = inhibition in test [5] was -8.96%. The Potency entry in test [8], in [9], in test [10], in test [11] and in test [12] was “inactive” each time. For the same compound, the outcome in test [13] was inactive.

As for `c1ccc2c(N3CCOCC3)nc(-c3ccoc3)nc2c1`, the Potency in [1] was over 11.4 µM; in [3], 1.26 µM (active); in [6], over 46 µM; in [7], over 46 µM; in test [14], 6.31 µM (active); in [11], 14.1 µM (active). The activity change, negative = inhibition in test [2] was -5.2%; in test [4] it was 12.4%. For the same compound, in [5], the activity, negative = inhibition was -2.69%. For the same compound, the Potency entry in test [8], in test [15], in test [10] and in test [12] was “inactive” each time. The result in test [13] was inactive.

For `COc1cccc(-c2nccc(NCCc3c[nH]c4ccc(OC)cc34)n2)c1`, the Potency was 6.96 µM (active) in test [1], over 46 µM in [7], 25.1 µM (active) in [10] and 28.2 µM (active) in test [16]. In addition, the activity change, negative = inhibition in test [4] was -15.8%. Also, the activity, negative = inhibition in test [5] was -25.8%. Moreover, the Potency entry in test [8] and in test [12] was “inactive” each time. The result in [13] was inactive.

Turning to `COCCn1c(=O)c(-c2cccs2)nc2cncnc21`, the Potency is over 11.4 µM in test [1], 3.16 µM (active) in [3], over 9.22 µM in test [6] and over 46 µM in test [7]. In addition, the values for the activity change, negative = inhibition in [2] and in test [4] were -17.4% and 11.8%, respectively. Moreover, the activity, negative = inhibition in [5] is -2.25%. Further, the Potency entry in test [8], in [15], in test [10], in test [11] and in [12] was “inactive” each time. Further, the result in [13] was inactive.

Take `COCCn1c(=O)c(-c2cccc(C#N)c2)nc2cnc(Oc3ccc(OC)cc3)nc21`: the Potency is over 11.4 µM in [1]; 12.6 µM (active) in test [3]; over 9.22 µM in [6]; over 46 µM in [7]; 2.51 µM (active) in test [14]. Further, the activity change, negative = inhibition in test [2] was -21.9%. The activity, negative = inhibition in [5] was -15%. Also, the Potency result in test [8], in [9], in [15], in test [10], in test [11] and in test [12] was “inactive” throughout. For the same compound, the outcome in test [13] was inactive.

Consider `Cc1noc(C)c1-c1nccc(NC2CC2)n1`, for which the Potency in test [1] was over 11.4 µM; in test [3], 0.1 µM (active); in test [6] it was over 46 µM; in [7], over 46 µM; in test [14], 2.51 µM (active). The activity change, negative = inhibition in [2] is 13.6%; in [4], 19.7%; in test [17], 3.44% [at 2.29 µM]. For the same compound, in test [5], the activity, negative = inhibition was 1.49%. Besides, the Potency result in test [8], in [9], in test [15], in [10], in test [11] and in [12] was “inactive” in each case. Moreover, the outcome in test [13] was inactive.
